These results are taken from the supplement of paper PMC12532568.

Structures can show the parent of a compound that is named as a salt.

This assay relates to Danio rerio larvae Tg(actc1b:ZsGreen-LC3), 3 dpf. The experiment in a line: LC3 puncta relative area vs vehicle, without NH4Cl (log2 fold change); higher = more autophagosomes. The following applies: 10 µM; treatment time 16 h; NH4Cl: none. On the procedure: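 Transgenic Tg(actc1b:ZsGreen-map1lc3) zebrafish larvae (2 dpf) were treated for 16 h with Tocris library compounds at 10 µM (n = 12 larvae per compound). Skeletal-muscle LC3 puncta area relative to body area was measured by high-content confocal imaging before and after 4 h of 100 mM NH4Cl (autophagic flux), normalised to vehicle (DMSO), and reported as log2 fold change.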
Turning to `Clc1cccc(Nc2nnc(-c3ccccc3)c3ccccc23)c1`, the “LC3 puncta (log2)” value was 0.29.

Consider `c1ccc2sc(N3CCN(Cc4ccc5c(c4)OCO5)CC3)nc2c1` [2-[1-(4-Piperonyl)piperazinyl]benzothiazole], for which the “LC3 puncta (log2)” value was 0.135.

In the case of `O=C(O)c1cc(=O)c2c(Cl)cc(Cl)cc2[nH]1` [5,7-Dichlorokynurenic acid], the “LC3 puncta (log2)” value was -0.0706.

`c1ccc(CN2CCC3(CCc4ccccc43)CC2)cc1` [L-693,403 maleate]: the “LC3 puncta (log2)” value was -0.0234.

For the compound `O=S(=O)(c1cccc2cnccc12)N1CCCNCC1` [Fasudil hydrochloride], the “LC3 puncta (log2)” value is 0.598.

Regarding `CN1CCC(=C2c3ccccc3CC(=O)c3sccc32)CC1` [Ketotifen fumarate], the “LC3 puncta (log2)” value was found to be 0.589.

`c1ccc2oc(C3=NCCN3)cc2c1` [2-BFI hydrochloride]: the “LC3 puncta (log2)” value worked out at 0.0586.

For the compound `CN(C)CCCSC(=N)N` [Dimaprit dihydrochloride], the “LC3 puncta (log2)” value worked out at 0.203.

Turning to `CCCCCCN(CCCCCC)C(=O)Cc1c(-c2ccc(Cl)cc2)[nH]c2ccc(Cl)cc12`, the “LC3 puncta (log2)” value is 0.364.

Consider `O=S(=O)(c1cccc2c(Cl)cccc12)N1CCCNCC1` [ML 9 hydrochloride], for which the “LC3 puncta (log2)” value worked out at 0.232.

Turning to `N[C@@H](C(=O)O)c1ccc(O)c(C(=O)O)c1` [(R)-3-Carboxy-4-hydroxyphenylglycine], the “LC3 puncta (log2)” value worked out at 0.211.

With `CC(=O)N1CCN(C)CC1` [1-Acetyl-4-methylpiperazine hydrochloride], the “LC3 puncta (log2)” value stood at 0.18.

On to `COc1ccccc1N1CCN(CCCCN2C(=O)c3ccccc3C2=O)CC1` [NAN-190 hydrobromide], for which the “LC3 puncta (log2)” value is 0.201.

On to `NC(=O)Nc1sc(-c2ccc(F)cc2)cc1C(N)=O`, for which the “LC3 puncta (log2)” value was 0.302.

As for `N=C(N)S/C=C\C(=O)O` [ZAPA sulfate], the “LC3 puncta (log2)” value was 0.0963.

On to `Nc1nc2ccc(OC(F)(F)F)cc2s1` [Riluzole], for which the “LC3 puncta (log2)” value worked out at 0.289.

With `N=C(N)SCCc1c[nH]cn1` [Imetit dihydrobromide], the “LC3 puncta (log2)” value was 0.595.

Turning to `O=C1c2ccccc2CCC1CNCCc1ccc(O)cc1` (stereo not given) [HEAT hydrochloride], the “LC3 puncta (log2)” value stood at 0.103.

`CC(=O)N[C@@H](CC(=O)N[C@@H](CCC(=O)O)C(=O)O)C(=O)O` [Spaglumic acid]: the “LC3 puncta (log2)” value is -0.106.

Regarding `C/N=C(/NC#N)NCCSCc1csc(NC(=N)N)n1` [Tiotidine], the “LC3 puncta (log2)” value came to 0.383.

`CC(C)NCC(O)c1ccc2ccccc2c1` (stereo not given) [Pronethalol hydrochloride]: the “LC3 puncta (log2)” value was 0.437.

Consider `CCc1nc(N)nc(N)c1-c1ccc(Cl)cc1` [Pyrimethamine], for which the “LC3 puncta (log2)” value was 0.169.

For `O=[N+]([O-])c1cccc2cn[nH]c12` [7-Nitroindazole], the “LC3 puncta (log2)” value was 0.16.

With `CCOC(=O)C1=C[C@]2(CC)CCCN3CCc4c(n1c1ccccc41)[C@@H]32` [Vinpocetine], the “LC3 puncta (log2)” value is 0.406.

On to `CCC(C)N(C)C(=O)c1cc2ccccc2c(-c2ccccc2Cl)n1` (stereo not given), for which the “LC3 puncta (log2)” value is -0.0562.

With `O=C(NCCCN1CCCCCC1)C(c1ccccc1)C1CCCCC1` (stereo not given), the “LC3 puncta (log2)” value amounted to 0.0552.

For `CCN(CC)CCOCCOC(=O)C1(c2ccccc2)CCCC1` [Carbetapentane citrate], the “LC3 puncta (log2)” value is -0.0165.

As for `S=C(S)N1CCCC1` [Pyrrolidinedithiocarbamate ammonium], the “LC3 puncta (log2)” value was found to be 0.439.

As for `OCCN(CCO)c1nc(N2CCCCC2)c2nc(N(CCO)CCO)nc(N3CCCCC3)c2n1` [Dipyridamole], the “LC3 puncta (log2)” value is -0.714.

Regarding `COC(=O)C1=C(C)NC(C)=C(C(=O)OCCSc2ccccc2)C1C` (stereo not given), the “LC3 puncta (log2)” value was 0.00326.

Consider `CC(C)[C@H]1CC[C@H](C(=O)N[C@H](Cc2ccccc2)C(=O)O)CC1` [Nateglinide], for which the “LC3 puncta (log2)” value turned out to be 0.316.

As to `CCCC[C@@H](C=O)NC(=O)[C@H](CC(C)C)NC(=O)OCc1ccccc1` [Calpeptin], the “LC3 puncta (log2)” value is 1.15.

Regarding `O=[N+]([O-])c1cccc2c(Br)[nH]nc12` [3-Bromo-7-nitroindazole], the “LC3 puncta (log2)” value is 0.159.

Consider `c1ccc(N2CCN(CCCOc3ccc4c(c3)OCO4)CC2)cc1` [BP 554 maleate], for which the “LC3 puncta (log2)” value was 0.01.

Regarding `CC(C)[N+]1(C)[C@@H]2CC[C@H]1C[C@@H](OC(=O)C(CO)c1ccccc1)C2` (stereo not given in full) [Ipratropium bromide], the “LC3 puncta (log2)” value is -0.65.

For `CNCCCCOc1ccccc1Cc1ccccc1` [Bifemelane], the “LC3 puncta (log2)” value was found to be 0.531.

Turning to `c1cc2c(cc1C1CCCCC1)c1c3n2CCNC3CCC1` (stereo not given) [Tetrindole mesylate], the “LC3 puncta (log2)” value amounted to 0.672.

Consider `CSc1ccc2c(c1)C(N1CCN(C)CC1)Cc1ccccc1S2` (stereo not given) [Methiothepin maleate], for which the “LC3 puncta (log2)” value is -0.425.

Regarding `CC12CC3CC(C)(C1)CC(N)(C3)C2` [Memantine hydrochloride], the “LC3 puncta (log2)” value came out at 0.145.

Turning to `c1ccc2nc(C3=NCCN3)cnc2c1` [BU 239 hydrochloride], the “LC3 puncta (log2)” value is -0.208.
